Measured values from PubChem BioAssay (NCATS).
Results filed as inconclusive are left out. The source made the active and inactive calls. Unless noted, calls follow the shape of the dose curve; as a rule, active = well fitted curve in either direction with a large enough effect (not every such curve was filed as active); inconclusive = small, poorly fitted or top-dose-only effect, or another doubt; inactive = flat fitted curve, though single readings scatter.

Legend:
[1] = biological target: Lysosomal acid glucosylceramidase (Homo sapiens) (UniProt P04062); experiment: Glucocerebrosidase-p2 (AID 348; in the data active = potency below about 10 µM; also: potency is read from the fitted curve at half-maximal effect); details: purified GBA, blue fluorogenic substrate, 40 min
Method in brief: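 Normal human glucocerebrosidase (0.2 nM) with blue fluorogenic substrate (80 uM final) in citrate/phosphate pH 5.9 with 10mM sodium taurocholate, 0.01% tween-20; 40 min RT, NaOH/glycine stop; fluorescence Ex 365/Em 440; AC50 from a titration from 0.6 nM upwards.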

[2] = AP1 Signaling Pathway (AID 357); details: ME-180 AP-1-bla reporter, EGF-induced, beta-lactamase ratio, 5 h; at 7.69 µM (top of the series) unless noted;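 also: ME-180 reporter cells stimulated with EGF at its EC50 level; % is scaled to controls: 0 for no effect and ±100 for the full control effect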
Method in brief: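 In this screen, ME-180 cells in Opti-MEM with 0.5% dialyzed FBS received EC50 EGF and compound titrations for 5 h. AP-1 reporter beta-lactamase was detected via CCF4 ratio, giving AC50 for positive and negative modulators.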

[3] = biological target: Cytochrome P450 1A2 (Homo sapiens) (UniProt P05177); experiment: p450-cyp1a2 (AID 410; calls by dose curve; also: potency is read from the fitted curve at half-maximal effect); details: recombinant CYP1A2, luciferin-ME demethylation, luminescence; series mostly up to 57 µM
Method in brief: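 Luminescent demethylation readout: Luciferin-ME (100uM, equal to Km) turned over by 20nM CYP1A2 for 60 min at room temperature after NADPH regeneration addition, following 10 min compound preincubation. Normalization used 57 uM furafylline as full inhibition.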

[4] = NFAT Signaling Pathway (AID 444); details: Jurkat NFAT-bla M1, carbachol, beta-lactamase ratio, 5 h; at 7.69 µM (top of the series) unless noted;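 also: carbachol stimulus at about its EC50 of 1 µM final; % is scaled to controls: 0 for no effect and ±100 for the full control effect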
Method in brief: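 Jurkat cells with NFAT-driven β-lactamase reporter and co-expressed M1 receptor, stimulated with carbachol (final 1 uM, ~EC50), compound titration, 5 h at 37 °C. CCF4 loaded 1 h at RT; 460/530 nm ratio gave %activity and AC50.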

[5] = Stat Signaling Pathway (AID 446); details: ME-180 SIE beta-lactamase reporter, IL-6 stimulated, 5 h; at 7.69 µM (top of the series) unless noted;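 also: ME-180 cervical cancer cells given 40 pM IL-6 alongside compound; SIE-controlled beta-lactamase reporter measured as 460/530 nm FRET emission ratio; % is scaled to controls: 0 for no effect and ±100 for the full control effect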
Method in brief: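 Normalization used AC90 stimulation (300 pM IL-6) and AC90 inhibition (125 nM pan-JAK inhibitor at 40 pM IL-6). The underlying signal is SIE-driven beta-lactamase in ME-180 cells after 5 h IL-6 exposure with compound.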

[6] = biological target: Glucocorticoid receptor (Homo sapiens) (UniProt P04150); experiment: GR-GFP Redistribution (AID 450;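 active = compounds whose dose series gives a full or clear partial fitted curve of increased nuclear translocation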; also: potency is read from the fitted curve at half-maximal effect); details: U2OS GR-GFP nuclear translocation, laser cytometry, 2 h
[7] = biological target: Glucocorticoid receptor (Homo sapiens) (UniProt P04150); experiment: GR-EFC Redistribution (AID 451; calls by dose curve; also: potency is read from the fitted curve at half-maximal effect); details: CHO-K1 GR-EFC translocation, beta-gal luminescence, 2 h
Method in brief: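 CHO-K1 cells expressing nuclear EA and GR-ED fragments of b-gal; compounds titrated up to 46 uM final, 2 h at 37 C. GR nuclear translocation read as complemented b-gal luminescence after 1 h RT detection.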

[8] = biological target: Mitogen-activated protein kinase 10 (Mus musculus) (UniProt Q61831); experiment: JNK3 AlphaScreen Assay (AID 530); details: JNK3 lysate, c-Jun phosphorylation; series mostly up to 57.1 µM;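 also: kinase came from lysate of stimulated human HepG2 cells; signal reports phosphorylation of biotinylated GST-cJun 1-79 at Ser73 with 10 µM ATP; % is scaled to controls: 0 for no effect and ±100 for the full control effect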
Method in brief: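 Activity was read by AlphaScreen after JNK3-containing HepG2 lysate (cytokine pre-activated) phosphorylated biotinylated GST-cJun with 10 uM ATP at room temperature. Phospho-Ser73 cJun antibody with Protein-A acceptor beads provided detection.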

[9] = biological target: 3',5'-cyclic-AMP phosphodiesterase 4B (Homo sapiens) (UniProt Q07343); experiment: qHTS Assay for Inhibitors of PDE-IV (AID 607; active = well fitted activation curve with a large enough effect in the main read-out, with a control signal flat, not every such curve was filed as active; also: % of control where 0% means no effect); details: HEK293 ACTOne CNG channel cells, membrane potential fluorescence; series mostly up to 22.9 µM
Method in brief: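 HEK293 ACTOne cells with CNG channel (1000/well), endogenous PDE4; membrane potential dye, compounds up to 22.9 uM final. Fluorescence Ex 535/Em 590; RO 20-1724 (100 uM final) as reference.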

[10] = biological target: Cytochrome P450 3A4 (Homo sapiens) (UniProt P08684); experiment: qHTS Assay for Activators of Cytochrome P450 3A4 (AID 885; active = well fitted curve in the direction sought with a large enough effect; an effect the other way counts as inactive or inconclusive; also: nearly all actives have a fitted effect of over 65% in size); details: recombinant CYP3A4, Luciferin-PPXE luminescence, 60 min; series mostly up to 57.1 µM
Method in brief: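 Human CYP3A4 dealkylates Luciferin-PPXE to luciferin, which luciferase detection converts to light. Substrate was at its KM (25uM), buffer 200mM KPO4, reaction 60 min at RT.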

[11] = qHTS Assay for Lipid Storage Modulators (AID 1519; calls by dose curve); details: Drosophila S3 cells, BODIPY lipid droplet/cell ratio, laser cytometry, cells loaded with oleic acid; for activity change, negative = inhibition: at 57.5 µM (top of the series)
Method in brief: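 Cells seeded at 5,000 per well were treated with compounds over a concentration series and loaded with oleic acid (400 uM, as added). Lipid droplet fluorescence (488 nm excitation, 500-530 nm channel) was read by laser-scanning cytometry and normalized to 20 uM Triacsin C.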

[12] = Primary qHTS for small molecule stabilizers of the endoplasmic reticulum resident proteome: Secreted ER Calcium Modulated Protein (SERCaMP) assay (AID 1508630; active = well fitted curve in the direction sought with a large enough effect; an effect the other way counts as inactive or inconclusive; also: % is scaled to controls: 0 for no effect and ±100 for the full control effect); details: SH-SY5Y GLuc-SERCaMP (Gaussia luciferase released on ER calcium loss) secretion, thapsigargin, luminescence; series mostly up to 38.4 µM
Method in brief: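 The SH-SY5Y reporter protocol was run at 3 concentrations up to 38.3 uM (primary) or 11 concentrations (follow-up): 16 h compound, 100 nM thapsigargin for 4 h, then extracellular luciferase luminescence.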

[13] = biological target: Cytochrome P450 3A4 (Homo sapiens) (UniProt P08684); experiment: qHTS Assay for Inhibitors and Substrates of Cytochrome P450 3A4 (AID 884; active = well fitted curve in the direction sought with a large enough effect; an effect the other way counts as inactive or inconclusive; also: potency is read from the fitted curve at half-maximal effect; nearly all actives have a fitted effect of over 50% in size); details: recombinant CYP3A4, Luciferin-PPXE luminescence; series mostly up to 57.1 µM
Method in brief: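 Luminescent readout of luciferin produced by CYP3A4 (20 nM) dealkylation of Luciferin-PPXE, 25 uM (its KM). NADPH-driven reaction ran 60 min at RT after 10 min compound preincubation; data scaled to 57 uM ketoconazole as 100% inhibition.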

[14] = biological target: Cytochrome P450 2C19 (Homo sapiens) (UniProt P33261); experiment: qHTS Assay for Inhibitors and Substrates of Cytochrome P450 2C19 (AID 899; active = well fitted curve in the direction sought with a large enough effect; an effect the other way counts as inactive or inconclusive; also: potency is read from the fitted curve at half-maximal effect; nearly all actives have a fitted effect of over 60% in size); details: recombinant CYP2C19, luciferin-H EGE luminescence; series mostly up to 57.1 µM
Method in brief: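 5 nM human CYP2C19 with 10uM Luciferin-H EGE (at KM) in 50mM KPO4, compound preincubated 10 min at 37C, then NADPH regeneration for 60 min at 37C. Luciferin read by luminescence after detection reagent; normalized to 57uM ketoconazole as full inhibition.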

[15] = Confirmation and Secondary Assay for Modulators of Hemoglobin Beta Chain Splicing at IVS2 654 locus (AID 910; active = well fitted curve in the direction sought with a large enough effect; an effect the other way counts as inactive or inconclusive;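 also: HeLa cells stably carrying EGFP split by mutant beta-globin IVS2-654 intron; % of control where 0% means no effect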); details: HeLa EGFP-654 splicing reporter, GFP fluorescence, 48 h; series mostly up to 38.3 µM
Method in brief: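 HeLa cells stably expressing EGFP interrupted by β-globin IVS2-654 intron, seeded overnight in Opti-MEM/2% FCS, then treated 2 days at 37 °C. Restored splicing read as total peak GFP intensity per well by laser scanning cytometry (488 nm excitation, 500–520 nm emission); 500 nM antisense PNA as control.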

[16] = qHTS Assay for Identification of Small Molecule Agonists for Hypoxia Response Element Signaling Pathway (AID 914; active = well fitted activation curve with a large enough effect in the signal ratio, with a control signal flat, not every such curve was filed as active; the % refers to the signal ratio; also: % of control where 0% means no effect); details: ME-180 (cervical carcinoma) HRE-bla reporter, beta-lactamase ratio, CoCl2, 17 h; activation: stronger effect = higher value
Method in brief: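 Read-out: CCF4 FRET ratio of 460nm to 530nm emission (excitation 405nm) after 2.5 hours at room temperature, taken from HRE-bla ME-180 cells that had been exposed to compound and EC50 CoCl2 for 17 hours.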

[17] = Confirmation and Secondary Assay for Modulators of Hemoglobin Beta Chain Splicing at IVS2 705 locus (AID 930; active = well fitted curve in the direction sought with a large enough effect; an effect the other way counts as inactive or inconclusive;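 also: HeLa cells stably expressing the EGFP-705 splicing reporter; GFP fluorescence per well restored by corrected splicing of the IVS2-705 intron in EGFP; % of control where 0% means no effect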); details: HeLa EGFP-705 splicing reporter, GFP fluorescence, 48 h; series mostly up to 38.3 µM
Method in brief: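 HeLa EGFP-705 reporter; 500 cells/well, o/n 37C 5% CO2; cpd 2 d; 488 ex/500-520 em laser scan; total peak GFP intensity/well. Ref: 500 nM […] antisense PNA.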

[18] = biological target: Cytochrome P450 2D6 (Homo sapiens) (UniProt P10635); experiment: qHTS Assay for Inhibitors and Substrates of Cytochrome P450 2D6 (AID 891; active = well fitted curve in the direction sought with a large enough effect; an effect the other way counts as inactive or inconclusive; also: potency is read from the fitted curve at half-maximal effect; nearly all actives have a fitted effect of over 60% in size); details: recombinant CYP2D6, luciferin-ME EGE luminescence; series mostly up to 57.1 µM
Method in brief: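 Luminescent read-out of luciferin formed by 5 nM human CYP2D6 demethylating 30 uM Luciferin-ME EGE (Km level) over 60 min at room temperature after NADPH regeneration addition. Data normalized to full inhibition by 1.43 uM quinidine.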

[19] = measured here: cell count channel max response
[20] = measured here: lipid channel max response

Sequence of Cytochrome P450 1A2 (Homo sapiens) (P05177 whole entry, looked up): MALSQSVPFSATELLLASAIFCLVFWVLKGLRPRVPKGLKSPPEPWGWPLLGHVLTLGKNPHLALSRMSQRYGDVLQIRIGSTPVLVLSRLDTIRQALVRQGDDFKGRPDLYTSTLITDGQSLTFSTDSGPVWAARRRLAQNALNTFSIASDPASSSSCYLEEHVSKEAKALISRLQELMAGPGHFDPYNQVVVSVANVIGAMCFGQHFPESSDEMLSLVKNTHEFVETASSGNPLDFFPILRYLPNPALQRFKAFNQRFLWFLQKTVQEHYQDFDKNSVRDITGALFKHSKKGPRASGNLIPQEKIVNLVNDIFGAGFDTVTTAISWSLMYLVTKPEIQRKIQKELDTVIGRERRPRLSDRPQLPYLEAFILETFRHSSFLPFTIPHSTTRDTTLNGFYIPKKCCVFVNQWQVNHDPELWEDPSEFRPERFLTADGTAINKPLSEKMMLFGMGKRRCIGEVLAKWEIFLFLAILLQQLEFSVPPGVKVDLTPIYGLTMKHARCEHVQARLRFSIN
Sequence of Glucocorticoid receptor (Homo sapiens) (P04150 whole entry, looked up, the tested form may be a part): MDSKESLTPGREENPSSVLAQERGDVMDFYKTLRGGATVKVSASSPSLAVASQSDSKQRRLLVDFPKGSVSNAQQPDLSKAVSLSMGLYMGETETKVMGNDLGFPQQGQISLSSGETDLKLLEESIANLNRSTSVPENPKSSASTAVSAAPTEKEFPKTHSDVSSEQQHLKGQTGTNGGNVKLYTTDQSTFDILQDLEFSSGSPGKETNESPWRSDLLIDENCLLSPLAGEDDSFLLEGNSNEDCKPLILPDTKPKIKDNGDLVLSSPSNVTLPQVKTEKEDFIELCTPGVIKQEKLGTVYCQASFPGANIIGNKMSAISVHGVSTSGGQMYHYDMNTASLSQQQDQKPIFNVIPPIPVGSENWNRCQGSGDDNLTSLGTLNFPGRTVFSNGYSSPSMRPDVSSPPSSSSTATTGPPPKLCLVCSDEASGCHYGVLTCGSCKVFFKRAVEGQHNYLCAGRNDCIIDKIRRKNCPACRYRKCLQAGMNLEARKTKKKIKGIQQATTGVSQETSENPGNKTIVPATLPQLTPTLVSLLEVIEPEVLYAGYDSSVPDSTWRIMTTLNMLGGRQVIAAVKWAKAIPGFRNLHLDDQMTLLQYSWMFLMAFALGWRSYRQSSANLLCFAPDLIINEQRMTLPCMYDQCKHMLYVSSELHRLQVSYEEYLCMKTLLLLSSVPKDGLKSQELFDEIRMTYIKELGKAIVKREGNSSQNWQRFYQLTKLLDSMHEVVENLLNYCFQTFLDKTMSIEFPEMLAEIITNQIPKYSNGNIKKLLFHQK
Sequence of 3',5'-cyclic-AMP phosphodiesterase 4B (Homo sapiens) (Q07343 whole entry, looked up): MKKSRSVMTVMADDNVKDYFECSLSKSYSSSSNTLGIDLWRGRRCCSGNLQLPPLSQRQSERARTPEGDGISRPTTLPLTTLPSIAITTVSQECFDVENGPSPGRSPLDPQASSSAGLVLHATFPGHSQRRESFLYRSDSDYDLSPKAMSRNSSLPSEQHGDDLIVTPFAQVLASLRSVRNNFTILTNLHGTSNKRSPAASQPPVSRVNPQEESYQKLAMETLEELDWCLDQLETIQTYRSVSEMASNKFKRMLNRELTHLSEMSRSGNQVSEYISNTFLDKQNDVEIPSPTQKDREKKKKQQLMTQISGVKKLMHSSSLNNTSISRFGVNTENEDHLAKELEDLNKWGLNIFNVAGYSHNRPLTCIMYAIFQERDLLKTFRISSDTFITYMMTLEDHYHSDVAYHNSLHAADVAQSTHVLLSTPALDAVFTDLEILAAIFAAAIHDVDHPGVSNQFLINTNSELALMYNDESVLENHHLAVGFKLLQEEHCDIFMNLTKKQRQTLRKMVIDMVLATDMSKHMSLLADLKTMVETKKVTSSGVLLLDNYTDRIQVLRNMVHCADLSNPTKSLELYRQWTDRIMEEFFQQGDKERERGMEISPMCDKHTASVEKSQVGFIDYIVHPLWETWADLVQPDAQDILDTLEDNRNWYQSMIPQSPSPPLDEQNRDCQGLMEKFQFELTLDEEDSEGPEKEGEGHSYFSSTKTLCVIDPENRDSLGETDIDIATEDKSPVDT
Sequence of Lysosomal acid glucosylceramidase (Homo sapiens) (P04062 whole entry, looked up): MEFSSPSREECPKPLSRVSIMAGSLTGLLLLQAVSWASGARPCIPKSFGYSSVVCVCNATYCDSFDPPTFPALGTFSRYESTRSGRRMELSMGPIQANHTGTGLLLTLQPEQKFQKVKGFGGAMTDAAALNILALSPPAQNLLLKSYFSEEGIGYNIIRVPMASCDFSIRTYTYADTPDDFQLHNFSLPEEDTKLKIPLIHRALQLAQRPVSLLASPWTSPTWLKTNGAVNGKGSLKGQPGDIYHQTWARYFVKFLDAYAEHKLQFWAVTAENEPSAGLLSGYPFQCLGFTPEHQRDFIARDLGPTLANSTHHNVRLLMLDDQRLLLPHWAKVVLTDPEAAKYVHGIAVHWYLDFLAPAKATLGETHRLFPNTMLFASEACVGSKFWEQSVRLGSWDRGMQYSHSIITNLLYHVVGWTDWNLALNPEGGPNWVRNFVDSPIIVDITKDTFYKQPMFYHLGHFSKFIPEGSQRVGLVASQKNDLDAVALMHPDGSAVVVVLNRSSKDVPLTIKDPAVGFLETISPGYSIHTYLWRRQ
Sequence of Cytochrome P450 3A4 (Homo sapiens) (P08684 whole entry, looked up): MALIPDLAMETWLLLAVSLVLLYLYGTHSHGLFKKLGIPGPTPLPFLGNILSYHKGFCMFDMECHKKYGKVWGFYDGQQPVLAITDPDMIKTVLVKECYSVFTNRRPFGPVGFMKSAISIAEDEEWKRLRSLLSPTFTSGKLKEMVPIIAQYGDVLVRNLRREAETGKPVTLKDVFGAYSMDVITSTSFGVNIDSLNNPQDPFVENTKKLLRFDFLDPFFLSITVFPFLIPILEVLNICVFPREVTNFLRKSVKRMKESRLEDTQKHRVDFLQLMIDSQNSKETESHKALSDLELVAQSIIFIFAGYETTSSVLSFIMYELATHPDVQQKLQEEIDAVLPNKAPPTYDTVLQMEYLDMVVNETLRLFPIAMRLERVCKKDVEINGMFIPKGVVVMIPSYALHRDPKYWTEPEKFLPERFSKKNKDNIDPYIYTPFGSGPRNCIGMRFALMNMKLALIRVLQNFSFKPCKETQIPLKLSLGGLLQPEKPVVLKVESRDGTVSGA
Sequence of Cytochrome P450 2D6 (Homo sapiens) (P10635 whole entry, looked up): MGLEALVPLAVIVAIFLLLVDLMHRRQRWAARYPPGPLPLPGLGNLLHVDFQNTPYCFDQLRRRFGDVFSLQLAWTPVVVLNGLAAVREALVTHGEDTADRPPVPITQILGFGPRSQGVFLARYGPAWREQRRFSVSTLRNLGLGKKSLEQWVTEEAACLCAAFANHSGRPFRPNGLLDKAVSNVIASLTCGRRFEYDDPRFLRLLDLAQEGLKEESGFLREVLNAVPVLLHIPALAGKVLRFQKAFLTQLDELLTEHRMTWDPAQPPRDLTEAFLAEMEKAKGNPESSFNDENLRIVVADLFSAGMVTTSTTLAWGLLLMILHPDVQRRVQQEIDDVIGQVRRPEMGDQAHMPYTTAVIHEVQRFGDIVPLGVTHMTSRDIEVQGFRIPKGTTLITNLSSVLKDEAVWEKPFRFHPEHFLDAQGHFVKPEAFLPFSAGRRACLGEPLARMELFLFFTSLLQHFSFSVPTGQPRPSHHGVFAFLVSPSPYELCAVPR
Sequence of Cytochrome P450 2C19 (Homo sapiens) (P33261 whole entry, looked up): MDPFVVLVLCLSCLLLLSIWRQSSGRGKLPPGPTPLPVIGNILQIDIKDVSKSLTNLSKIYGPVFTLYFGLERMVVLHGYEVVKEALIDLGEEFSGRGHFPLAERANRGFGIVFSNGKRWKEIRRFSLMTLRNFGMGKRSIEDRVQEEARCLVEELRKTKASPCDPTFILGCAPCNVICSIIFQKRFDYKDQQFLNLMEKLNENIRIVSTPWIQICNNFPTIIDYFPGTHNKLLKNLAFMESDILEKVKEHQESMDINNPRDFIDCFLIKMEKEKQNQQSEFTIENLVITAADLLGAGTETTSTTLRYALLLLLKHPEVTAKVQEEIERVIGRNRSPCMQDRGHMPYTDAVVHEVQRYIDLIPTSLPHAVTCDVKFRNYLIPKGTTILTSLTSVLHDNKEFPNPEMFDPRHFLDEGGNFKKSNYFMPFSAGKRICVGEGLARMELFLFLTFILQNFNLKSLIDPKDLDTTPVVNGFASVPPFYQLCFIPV

COc1ncc2nc(-c3cc(F)cc(F)c3)c(=O)n(CCC#N)c2n1
25.6%: max response [11, 20]
active: Potency [3] 6.31 µM
inactive: Potency [1] > 11.4 µM | activity change, negative = inhibition [2] 2.61% | activity change, negative = inhibition [4] -5.52% | activity, negative = inhibition [5] -7.47% | Potency [6] > 9.22 µM | Potency [7] > 46 µM | outcome [8] | Potency [9] | Potency [10] | activity change, negative = inhibition [11] 5.74% | Potency [12]
17.3%: max response [11, 19]

COc1ccccc1CCn1c(=O)c(-c2cc(F)cc(F)c2)nc2cncnc21
2.22%: max response [11, 20]
active: Potency [3] 1.58 µM | Potency [13] 0.398 µM | Potency [14] 1.58 µM
inactive: Potency [1] > 11.4 µM | activity change, negative = inhibition [2] -3.28% | activity change, negative = inhibition [4] -7.47% | activity, negative = inhibition [5] 13% | Potency [6] > 9.22 µM | Potency [7] > 46 µM | outcome [8] | Potency [10] | activity change, negative = inhibition [11] 6.22% | Potency [12]
-2.09%: max response [11, 19]

Cc1cnc(CNc2ncncc2-c2ccc(C(=O)N(C)C)cc2)cn1
16%: max response [11, 19]
inactive: Potency [1] > 11.4 µM | activity change, negative = inhibition [2] 5.94% | activity change, negative = inhibition [4] 2.85% | activity, negative = inhibition [5] 9.42% | Potency [6] > 46 µM | Potency [7] > 46 µM | outcome [8] | Potency [9] | Potency [10] | outcome [15] | activation [16] 0.757% | outcome [17] | activity change, negative = inhibition [11] 10.8% | Potency [12]
28.5%: max response [11, 20]
active: Potency [3] 20 µM

COc1ccccc1CNc1ncncc1-c1ccoc1
active: Potency [3] 1.26 µM
-3.49%: max response [11, 19]
5.8%: max response [11, 20]
inactive: Potency [1] > 11.4 µM | activity change, negative = inhibition [2] -6.36% | activity change, negative = inhibition [4] -22.1% | activity, negative = inhibition [5] -4.03% | Potency [6] > 46 µM | Potency [7] > 46 µM | outcome [8] | Potency [10] | outcome [15] | outcome [17] | activity change, negative = inhibition [11] 9.08% | Potency [12]

CN(C)c1ccc(-c2cc(-n3ccnc3)ncn2)cc1
23%: max response [11, 20]
active: Potency [3] 0.158 µM | Potency [13] 0.0631 µM | Potency [18] 7.94 µM
11.3%: max response [11, 19]
inactive: Potency [1] > 11.4 µM | activity change, negative = inhibition [2] 2.17% | activity change, negative = inhibition [4] 9.75% | activity, negative = inhibition [5] 15.9% | Potency [6] > 46 µM | Potency [7] > 46 µM | outcome [8] | Potency [9] | Potency [10] | outcome [15] | outcome [17] | activity change, negative = inhibition [11] 9.39% | Potency [12]

COc1ccc(Oc2ncc3nc(-c4ccc(OC)cc4)c(=O)n(Cc4cccs4)c3n2)cc1
active: Potency [3] 15.8 µM
13.2%: max response [11, 19]
inactive: Potency [1] > 11.4 µM | activity change, negative = inhibition [2] -28.2% | activity change, negative = inhibition [4] 2.5% | activity, negative = inhibition [5] 8.59% | Potency [6] > 9.22 µM | Potency [7] > 46 µM | outcome [8] | Potency [9] | Potency [10] | activity change, negative = inhibition [11] 6.95% | Potency [12]
21.9%: max response [11, 20]
